From PubChem BioAssay
An excerpt weighted towards active compounds, which were near 9.3% of everything screened.
NADH coupling: blocks coupling enzymes of NAD/NADH assays. AID 774. 65,000 compounds, 0.02% hits. IC50, µM (series often up to 10 µM). coupled PK/LDH NADH assays, four targets;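 active means single-dose screening hits from any of four coupled enzyme assays that gave an IC50 when retested across doses; inconclusive means no clear call, values can overlap the other calls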;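 further: the DPM-DC format reads NADH fluorescence rather than 340 nm absorbance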
Htt clearance: compounds clearing mutant huntingtin protein; HeLa Exon1htt(103Q)mCFP, aggregate imaging; zero = plate's median compound well; inhibition, % at 1.5 µM; 47,000 compounds, 0.42% hits; AID 853;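 active means inhibition of aggregate fluorescence above about 70%, also judged a hit by eye on the cell image, limit read from the data, passing the limit was not always enough; inconclusive means no rule stated for this call; inactive means not judged a hit on image review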;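 further: cells exposed to compound for three days before fixation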
M1 ag: agonists of M1 muscarinic receptor. CHO-M1 cells, Fluo-4 calcium fluorescence, agonist mode; hits give high values. B-score at 10 µM. 64,000 compounds, 3% hits;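 active means fluorescence rise, raw or as B-score row- and column-corrected plate score, outside the 99.7% band of its plate's samples, either direction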
M1 antagonist: blocks the rat M1 muscarinic receptor response to acetylcholine. P08482. B-score at 10 µM. CHO-M1 cells, Fluo-4 calcium, ACh EC80 antagonist mode; hits give low values. 64,000 compounds, 3.4% hits;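 active means calcium fluorescence response, raw or row-and-column corrected B-score, differing from the plate sample mean either way at a set confidence level, mostly lower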
Abs 340nm: absorbance at 340 nm; compound absorbance at 340 nm, fold over control; fold change at 10 µM; 65,000 tested, under 10 active;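 active means at 10 µM dose, initial 340 nm absorbance at least 2 fold that of control wells; inactive means change under 2 fold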;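 further: initial absorbance extrapolated from kinetic A340 decline of NADH oxidation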
Fluor 339 460: intrinsic fluorescence of library compounds, ex339/em460 – biochemical, MLSMR library, data from DPM-DC assay, artefact control, profiling panel; fluorescence fold increase at 10 µM; AID 709; compound autofluorescence, ex339/em460 nm, NADH buffer; hits give high values; 1 = no-compound wells, NADH background; 65,000 compounds, 5.5% hits;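 active means at 10 µM, mean starting fluorescence two-fold or more over control wells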;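 further: signal is the first read of a kinetic run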
M1 ag confirm: confirmation of rat M1 muscarinic receptor agonists; 1,700 compounds, 19% hits; AID 1488; shares compounds with M1 ag; CHO-M1 cells, Fluo-4 calcium fluorescence, agonist mode; actives lie on both sides; fluorescence change (max-min) at 10 µM;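 active means fluorescence change differs from the solvent-only DMSO control mean at a set confidence level in both duplicate runs; inconclusive means differs from solvent-only control mean in just one of two runs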;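 further: an EC20 dose of acetylcholine follows compound addition during the same imaging run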
M4 agonist ctr: counter-screen for M1 agonists: activity at rat M4 receptor | CHO M4/Gqi5 cells, Fluo-4 calcium fluorescence, agonist mode; actives lie on both sides | shares compounds with M1 ag | fluorescence change (max-min) at 10 µM | 1,700 compounds, 9% hits;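 active means fluorescence change differing from the plate's solvent-only control wells at 99.7% confidence in both duplicates, whether higher or lower; inconclusive means differs from solvent controls in only one of two duplicates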
Target sequence (P08485 whole entry, looked up): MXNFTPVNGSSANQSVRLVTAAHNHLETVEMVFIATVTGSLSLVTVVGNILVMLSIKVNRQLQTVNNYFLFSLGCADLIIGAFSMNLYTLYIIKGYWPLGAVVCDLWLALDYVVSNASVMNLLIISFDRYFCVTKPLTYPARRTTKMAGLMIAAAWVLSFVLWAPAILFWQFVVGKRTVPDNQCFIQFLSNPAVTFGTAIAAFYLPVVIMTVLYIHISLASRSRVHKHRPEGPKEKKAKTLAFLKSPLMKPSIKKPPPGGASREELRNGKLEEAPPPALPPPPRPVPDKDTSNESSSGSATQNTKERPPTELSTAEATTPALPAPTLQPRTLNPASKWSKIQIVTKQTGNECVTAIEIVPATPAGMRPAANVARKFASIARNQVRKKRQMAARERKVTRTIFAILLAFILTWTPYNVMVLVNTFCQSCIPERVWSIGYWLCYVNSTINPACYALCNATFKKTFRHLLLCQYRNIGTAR
Of the large screens only hits and unclear results are named; the others gave an inactive call (follow-up assays come after a bar, where shown).

Cc1cc(OCc2nnc(SCC(=O)OC3CCCCC3)o2)ccc1Cl	M1 ag 4.6 (no result: Htt clearance) | M1 ag confirm inconclusive | M4 agonist ctr inconclusive
COc1ccc(C2C=C(c3ccccc3)Nc3ncnn32)cc1 (configuration not stated)	M1 ag 9.71, Fluor 339 460 3.39 (no result: Htt clearance) | M1 ag confirm 85.6 | M4 agonist ctr inactive
O=C(Nc1nccs1)c1nc(-c2ccccc2)n(-c2ccccc2)n1	none (no result: Htt clearance)
CC(=O)Nc1ccccc1OCC(=O)c1cc(C)n(Cc2cccs2)c1C	M1 ag 3.1 (no result: Htt clearance) | M1 ag confirm inactive | M4 agonist ctr inactive
O=C(CSCC(=O)N1CCCCC1)Nc1nc(-c2cccs2)cs1	M1 ag 5.7 (no result: Htt clearance) | M1 ag confirm inactive | M4 agonist ctr inactive
Cc1cccc(-n2c(N)cc(=O)[nH]c2=S)c1	none
Cc1cc(NC(=O)CSc2nnc(-c3ccoc3C)o2)no1	M1 ag -3.7 (no result: Htt clearance) | M1 ag confirm inconclusive | M4 agonist ctr inactive
CNC(=O)C1CC(=O)N(Cc2ccccc2)C(=Nc2ccc(OC)cc2)S1 (configuration not stated)	M1 ag 10 (no result: Htt clearance) | M1 ag confirm inconclusive | M4 agonist ctr inconclusive
O=C(Nc1ccc2oc(-c3ccccc3)nc2c1)c1cccs1	none (no result: NADH coupling, M1 ag, M1 antagonist, Abs 340nm, Fluor 339 460)
N#CC(C(=O)NCCc1ccccc1)c1nc2ccccc2nc1N1CCOCC1 (configuration not stated)	none (no result: Htt clearance)
CC(N1CCOC1=O)S(=O)(=O)c1ccccc1 (configuration not stated)	none (no result: NADH coupling, M1 ag, M1 antagonist, Abs 340nm, Fluor 339 460)
O=C(CNC(=O)c1ccco1)OC(C(=O)c1ccccc1)c1ccccc1 (configuration not stated)	M1 ag 6.7 | M1 ag confirm inactive | M4 agonist ctr inconclusive
Cc1ccc(Cl)cc1NC(=O)Cn1cccc1	none
CCOc1ccc(N2C(=O)CC(SC(=NC)Nc3cccc(F)c3)C2=O)cc1 (configuration not stated)	none
CCOC(=O)Cc1csc(NC(=O)COc2ccc(N(C)S(=O)(=O)c3cccs3)cc2)n1	M1 ag 6.2 (no result: Htt clearance) | M1 ag confirm inconclusive | M4 agonist ctr inactive
CC(C)Oc1ccc(C2C(C(=O)c3ccco3)=C(O)C(=O)N2CCCN(C)C)cc1 (configuration not stated)	none
CCC(CC)C(=O)c1c[nH]c(C(=O)NCC2CCCO2)c1 (configuration not stated)	none (no result: NADH coupling, M1 ag, M1 antagonist, Abs 340nm, Fluor 339 460)
S=C1NCCc2ccc(Cl)cc2C1c1ccccc1 (configuration not stated)	none (no result: NADH coupling, M1 ag, M1 antagonist, Abs 340nm, Fluor 339 460)
COc1ccc(Nc2ccnc3ccccc23)cc1	Htt clearance 91, M1 ag 14, M1 antagonist -2 | M1 ag confirm inactive | M4 agonist ctr inactive
CCOC(=O)c1ccc(NC(=O)c2ccc(C)c(S(=O)(=O)N3CCOCC3)c2)cc1	M1 ag 16, M1 antagonist -3.1 (no result: Htt clearance) | M1 ag confirm inactive | M4 agonist ctr inactive
CCOc1cc(C2C(C#N)=C(N)OC(C)=C2C(C)=O)cc(Br)c1O (configuration not stated)	M1 ag 23 (no result: Htt clearance) | M1 ag confirm 180 | M4 agonist ctr 170
CC(C)OCCCn1c(=N)c(C(N)=S)cc2c(=O)n3ccccc3nc21	M1 ag 4 | M1 ag confirm inactive | M4 agonist ctr inconclusive
Nc1c(N2CCOCC2)cc(Cl)c2nonc12	none (no result: Htt clearance)
O=C(Nc1ccc2oc(-c3ccccc3)nc2c1)c1ccncc1	none
c1coc(CN(Cc2ccco2)c2ncnc3c2oc2ccccc23)c1	none (no result: NADH coupling, M1 ag, M1 antagonist, Abs 340nm, Fluor 339 460)
O=C(CN1C(=O)C2CC=CCC2C1=O)Nc1ccc(S(=O)(=O)NC2=NCCCCC2)cc1 (configuration not stated)	none (no result: Htt clearance)
CCOC(=O)c1[nH]c2ccccc2c1N=CN(CC)CC	none
COc1ccc(-n2c(Cn3c(=O)sc4ccccc43)nnc2SCC(=O)N2CCCC2)cc1	none (no result: Htt clearance)
CCC(=O)N1CCN(c2ccc(NC(=O)c3cc4ccccc4o3)cc2Cl)CC1	M1 ag 4.5, M1 antagonist -1.9 (no result: Htt clearance) | M1 ag confirm inactive | M4 agonist ctr inactive
COc1ccc(N(CC(=O)Nc2ccc3c(c2)OCCO3)S(=O)(=O)c2cccnc2)cc1	none (no result: Htt clearance)
CCN(CC)S(=O)(=O)c1cccc(-c2nnc(SCCOc3ccccc3C)o2)c1	M1 ag 5.6 (no result: Htt clearance) | M1 ag confirm inactive | M4 agonist ctr inconclusive
CCOC(=O)N1CCC(NC(=O)CSc2cc(=O)n(C)c3ccc(Cl)cc23)CC1	none (no result: Htt clearance)
CCOC(=O)C1CCN(C(=O)Nc2ccc3nc(-c4ccco4)c(-c4ccco4)nc3c2)CC1	M1 ag 84, M1 antagonist -12 | M1 ag confirm 392 | M4 agonist ctr inconclusive
C1=CN2CCC1C(c1ccccc1)C2 (configuration not stated)	M1 ag 44, M1 antagonist -8 | M1 ag confirm 428 | M4 agonist ctr inactive
CC(Nc1ncnc2nc[nH]c12)c1ccccc1 (configuration not stated)	M1 ag 2.8 (no result: Htt clearance) | M1 ag confirm inactive | M4 agonist ctr inactive
COC(=O)c1ccc2c(c1)SC1=C(CCCC1=O)N2	M1 ag 11 | M1 ag confirm inactive | M4 agonist ctr inconclusive
CC(C)(C)C(=O)/C(C#N)=c1\s/c(=C\c2ccncc2)c(=O)n1CCCN1CCOCC1	none (no result: Htt clearance)
CN(C)CCOc1ccccc1Cc1ccccc1	M1 ag 32.5, M1 antagonist -6.44 (no result: Htt clearance) | M1 ag confirm inactive | M4 agonist ctr inactive
O=C1CCC(=O)N1CNc1ccc(Oc2ccccc2)cc1	M1 ag -3.2 | M1 ag confirm inconclusive | M4 agonist ctr inactive
O=S(=O)(NCc1ccccc1)c1ccc2c(c1)OCCO2	M1 ag 7.4 (no result: Htt clearance) | M1 ag confirm inactive | M4 agonist ctr inactive
Cc1ccccc1-n1c(SC/C(O)=C(\C#N)c2nc3ccccc3[nH]2)nnc1-c1ccncc1	M1 ag 3.9 (no result: Htt clearance) | M1 ag confirm inactive | M4 agonist ctr inactive
COC(=O)C(C)Oc1ccc(=O)[nH]n1 (configuration not stated)	none
c1ccc2c(c1)CCOC2CNCCCN1CCCCC1 (configuration not stated)	none
CN(C(=O)c1cnc(N2CCN(c3ncccn3)CC2)c2ccccc12)c1ccc(Cl)cc1	M1 ag 5.3 | M1 ag confirm inactive | M4 agonist ctr inconclusive
CCOC(=O)Cn1c2ccc(OC)cc2c2nc3ccccc3nc21	M1 ag 19 (no result: Htt clearance) | M1 ag confirm inactive | M4 agonist ctr inactive
COc1ccc2nc(N3CCC(O)CC3)c(C#N)cc2c1	M1 ag 55, Fluor 339 460 2.9 | M1 ag confirm 198 | M4 agonist ctr 166
